According to PubChem BioAssay AID1209 (Sanford-Burnham Center for Chemical Genomics, 2008):
In all, about 190,000 compounds went through this assay and about 810 (0.43%) were called active. The sample holds actives, similar compounds and a random draw of the others, so the mix is not that of the screen. Unmarked numbers belong to inactive results. Rule as the data show it: active = inhibition above about 50%; inactive = the rest.

Target: Mannose-6-phosphate isomerase (Homo sapiens) (UniProt P34949)
Assay: MPI enzyme activity inhibition – biochemical, fluorescence intensity, coupled assay, primary screen (AID 1209);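 also: plate controls were DMSO vehicle for no effect and wells lacking substrate for full effect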
Settings: purified PMI enzyme, at 20 µM, stronger effect = higher value

Chain of Mannose-6-phosphate isomerase (Homo sapiens) (P34949 whole entry, looked up): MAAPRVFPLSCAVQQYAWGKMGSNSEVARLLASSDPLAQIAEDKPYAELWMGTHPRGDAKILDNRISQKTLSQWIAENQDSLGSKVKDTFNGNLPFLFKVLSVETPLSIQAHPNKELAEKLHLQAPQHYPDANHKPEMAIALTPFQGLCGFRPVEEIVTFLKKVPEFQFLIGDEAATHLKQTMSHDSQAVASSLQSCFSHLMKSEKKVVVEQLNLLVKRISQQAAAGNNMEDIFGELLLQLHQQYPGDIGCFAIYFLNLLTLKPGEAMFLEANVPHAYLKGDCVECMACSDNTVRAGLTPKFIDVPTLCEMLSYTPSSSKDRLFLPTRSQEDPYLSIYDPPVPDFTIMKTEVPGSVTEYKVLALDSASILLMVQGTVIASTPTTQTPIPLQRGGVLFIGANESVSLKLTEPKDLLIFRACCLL

For COc1ccc(C(=O)C2CCCN(C(=O)c3cccs3)C2)cc1F (stereo not given), which inhibition is on record?
Its inhibition is -2.9%.

CC(C)CNC(=S)N(Cc1ccco1)Cc1cc2cc3c(cc2[nH]c1=O)OCCO3 was tested. Which inhibition did it give?
Its inhibition is 19.9%.

Which inhibition does the source give for COc1cc(C)nc(N2CCC(C(N)=O)CC2)n1 here?
The inhibition was -2.7%.

With COc1ccc2[nH]c(=S)[nH]c2c1 as the compound, how does the inhibition read?
The inhibition was 16.4%.

For COc1cc2c(=O)c(-c3ccc(O)cc3)coc2cc1OC1OC(CO)C(O)C(O)C1O (stereo not given), which inhibition is on record?
The inhibition was 3.2%.

For COc1ccc(CN(CC2CCC(C(=O)O)CC2)C(=S)Nc2ccccc2OC)cc1 (stereo not given), which inhibition is on record?
Its inhibition is -7.5%.

Which inhibition does the source give for Cc1ccc(NC(=O)c2sc(=S)n(-c3cc(C)ccc3F)c2N)cc1 here?
Its inhibition is 1.4%.

CN(/N=C/c1ccco1)C1=NS(=O)(=O)c2ccccc21 was tested. Which inhibition did it give?
The inhibition was 10.9%.

CN(C(=S)Nc1ccc(SC(F)F)cc1)c1ccc(O)cc1 was tested. Which inhibition did it give?
The inhibition was 77.2% (active).

How did the inhibition turn out when O=C(NC1CCCC1)c1sc(=S)n2c1[nH]c(=O)c1ccccc12 was run?
Its inhibition is -4.7%.

C=CC[n+]1c(/C=C2\C=Cc3cc(C)ccc3N2CC)ccc2ccccc21 was tested. Which inhibition did it give?
Its inhibition is 16.7%.

With N#C/C(=C\c1ccccc1)C(=O)NC(=O)Oc1ccccc1 as the compound, how does the inhibition read?
Its inhibition is 11.3%.

Which inhibition does the source give for O=c1[nH]c(-c2ccncc2)nc2ccccc12 here?
Its inhibition is 71.3% (active).

Which inhibition does the source give for Nc1ccc(N(CCO)CCO)cc1 here?
Its inhibition is 4.7%.

With C(=N\n1cnnc1)/c1ccc(OCc2ccccc2)cc1 as the compound, how does the inhibition read?
Its inhibition is -5.7%.

For CN(C)/C=C1\Oc2ccc3ccccc3c2C1=O, which inhibition is on record?
Its inhibition is 86.5% (active).

For O=C(NCc1ccco1)c1cnn2c1NC(c1ccccc1)CC2C(F)(F)F (stereo not given), which inhibition is on record?
The inhibition was -6.3%.

With Cc1cccc(C)c1OCc1nnc(NC(=O)CSc2ccc(Cl)cc2)s1 as the compound, how does the inhibition read?
The inhibition was 9.2%.

Which inhibition does the source give for Clc1ccc(-c2nn3c(-c4ccccn4)nnc3s2)c(Cl)c1 here?
The inhibition was -4.5%.

How did the inhibition turn out when O=C(NNC(=S)Nc1ccc(Cl)cc1)c1cccs1 was run?
The inhibition was -1.6%.

CC(C)NC(=O)c1onc(CSc2ccc(F)cc2)c1C(=O)O was tested. Which inhibition did it give?
The inhibition was -5.1%.

For Cc1ccnc(N2C3CCC2CC(O)(c2ccccc2)C3)n1 (stereo not given), which inhibition is on record?
The inhibition was -0.2%.

O=C(CN1CCCc2ccccc21)NCc1ccccc1Cl was tested. Which inhibition did it give?
Its inhibition is -13.5%.

With O=C(NCCc1c[nH]c2ccccc12)C(=O)NCC1OCCCN1S(=O)(=O)c1cccs1 (stereo not given) as the compound, how does the inhibition read?
Its inhibition is 5.3%.

For CCO/C=N/c1c(C#N)c2c(c(=S)n1C)COC(C)(C)C2, which inhibition is on record?
The inhibition was 5.8%.

With O=C(c1ccc([N+](=O)[O-])cc1)N1CCN(C(=O)c2ccco2)CC1 as the compound, how does the inhibition read?
Its inhibition is 1.1%.

How did the inhibition turn out when CN(C(=O)c1ccccn1)C1(C(=O)NC2CCCCC2)CCCCC1 was run?
The inhibition was -7.7%.

For Cn1c(N=Nc2ccc(N3CCOCC3)cc2)[n+](C)c2ccccc21, which inhibition is on record?
The inhibition was 15.1%.

For CCOC(=O)c1c(N)sc(C(N)=O)c1C, which inhibition is on record?
The inhibition was -5.6%.

O=C(Nc1nc(-c2ccccc2)cs1)C1COc2ccccc2O1 (stereo not given) was tested. Which inhibition did it give?
Its inhibition is 9.1%.

How did the inhibition turn out when Cc1ccc(C(=O)NC(=S)Nn2cnnc2)cc1 was run?
Its inhibition is 12.4%.

Which inhibition does the source give for CCOC(=O)C1CCCN(C(=O)c2ccc(Cl)c(S(=O)(=O)N3CCCCCC3)c2)C1 (stereo not given) here?
Its inhibition is -22.1%.

How did the inhibition turn out when CCCCCCC1CC(=O)NC(=S)N1 (stereo not given) was run?
The inhibition was 4.8%.

For COCCNC(=S)NCCc1ccc(Cl)cc1Cl, which inhibition is on record?
The inhibition was -1.5%.

How did the inhibition turn out when Cc1ccc(C(=O)Nc2ccc(SC(F)F)cc2)s1 was run?
Its inhibition is -11.4%.

How did the inhibition turn out when CCN(C(=O)COC(=O)c1cc(-c2ccccc2)nc2c1c(C)nn2-c1ccccc1)C1CCS(=O)(=O)C1 (stereo not given) was run?
Its inhibition is 14.7%.

With CC(c1nc2ccccc2o1)N1C(=O)c2ccccc2C1=O (stereo not given) as the compound, how does the inhibition read?
Its inhibition is 66.9% (active).

CCCSc1nnc2[nH]c(=O)cc(N)n12 was tested. Which inhibition did it give?
Its inhibition is -1.4%.

Which inhibition does the source give for CCSc1nnc(NC(=O)CC)s1 here?
The inhibition was 0%.

With O=C(CCn1c(=S)oc2ccccc21)Nc1cccc(F)c1 as the compound, how does the inhibition read?
Its inhibition is -10.5%.

For CN(CCC1CCOCC1)C(=O)CC1C(=O)NCCN1C/C=C/c1ccccc1 (stereo not given), which inhibition is on record?
The inhibition was 5.6%.

Which inhibition does the source give for COc1ccc(Br)cc1-c1noc(-c2ccccc2)n1 here?
The inhibition was 11.5%.

CCCn1c(CNC(=O)c2ccccc2)nc2ccccc21 was tested. Which inhibition did it give?
The inhibition was 0.8%.

How did the inhibition turn out when CS(=O)(=O)N1CCN(C2CCN(Cc3ccccc3)CC2)CC1 was run?
Its inhibition is -0.6%.

Which inhibition does the source give for O=c1c2ccccc2sn1-c1cc(S(=O)(=O)N2CCOCC2)ccc1N1CCCC1 here?
Its inhibition is 92.7% (active).

Which inhibition does the source give for COC(=O)c1ccc(NC(=O)CSc2nnc(C)n2-c2ccccc2)cc1 here?
The inhibition was 9.9%.

With O=C(Cn1cnc2ccccc2c1=O)NCCC(=O)Nc1ccc2c(c1)OCO2 as the compound, how does the inhibition read?
Its inhibition is -1.6%.

With CC[n+]1c(C)sc2cc(OC)ccc21 as the compound, how does the inhibition read?
The inhibition was 73.9% (active).

How did the inhibition turn out when CCN(CC)c1ccc(NC(=S)Nc2ccc(F)cc2)cc1 was run?
The inhibition was 53.4% (active).

CCOC(=O)c1c(C)oc2c1c(CN1CCN(CCO)CC1)c(O)c1ccccc12 was tested. Which inhibition did it give?
Its inhibition is 57.7% (active).

With CCc1c(C)sc(NC(=O)Cn2nc(C(F)(F)F)c3c2CCCC3)c1C#N as the compound, how does the inhibition read?
The inhibition was 15.3%.

With C[C@@H]1O[C@@H](OC[C@H]2O[C@@H](Oc3c(-c4ccc(O)c(O)c4)oc4cc(O)cc(O)c4c3=O)[C@H](O)[C@@H](O)[C@@H]2O)[C@H](O)[C@H](O)[C@H]1O as the compound, how does the inhibition read?
The inhibition was 50.3% (active).

How did the inhibition turn out when CCOC(=O)N1CCC(Nc2c(N3CCN(c4cccc(C(F)(F)F)c4)CC3)c(=O)c2=O)CC1 was run?
Its inhibition is -9.4%.

For CCOc1ncccc1C(=O)Nc1nc(SC)ns1, which inhibition is on record?
The inhibition was -7%.

With COc1cccc(/C=N/NC(=O)Cn2ccnc2C)c1 as the compound, how does the inhibition read?
The inhibition was 14.6%.

CCCCN(CC)c1nc(N)c2c(N)nc(OCC)cc2c1C#N was tested. Which inhibition did it give?
Its inhibition is 37.5%.

Which inhibition does the source give for CCOC(=O)c1sc(=S)n(-c2cc(F)ccc2F)c1N here?
The inhibition was 37.9%.

Cn1nnnc1SCc1ccc(C(=O)Nc2ccccc2F)cc1 was tested. Which inhibition did it give?
The inhibition was 9%.

For COc1ccccc1NS(=O)(=O)c1cc(NC(=O)CCC2CCCC2)ccc1N1CCOCC1, which inhibition is on record?
Its inhibition is 2.1%.

Cc1cc([N+](=O)[O-])nn1CCCC(=O)NCc1ccc(F)cc1 was tested. Which inhibition did it give?
Its inhibition is -9.8%.

COc1cc(NC(=O)CN2C(=O)CN(C)C2=O)c(C)cc1[N+](=O)[O-] was tested. Which inhibition did it give?
The inhibition was -9.8%.

With Cn1c(=O)c2c(nc(CN3CCOCC3)n2CCCO)n(C)c1=O as the compound, how does the inhibition read?
The inhibition was -8.2%.

Which inhibition does the source give for C=C(C)CSc1nnc2n(N)c(=O)c3ccccc3n12 here?
Its inhibition is -4.8%.

COc1ccc(-c2n[nH]c(C)c2-c2ccc(Cl)cc2)c(O)c1OC was tested. Which inhibition did it give?
Its inhibition is 6.7%.

How did the inhibition turn out when COc1ccc(C(=O)CCN2CCN(c3ccccc3F)CC2)cc1 was run?
The inhibition was 16.8%.

How did the inhibition turn out when CCOC(=O)CSc1nc2ccccc2c(=O)n1CC1COc2ccccc2O1 (stereo not given) was run?
The inhibition was -3.8%.

With COc1ccc(Cl)cc1-n1c(N)c(C(N)=O)sc1=S as the compound, how does the inhibition read?
The inhibition was 22.6%.

O=C(Cn1cc2c(n1)CCCC2)NCC1CCCO1 (stereo not given) was tested. Which inhibition did it give?
Its inhibition is 3.4%.

Cc1ccc(SCc2cn3cccnc3n2)cc1 was tested. Which inhibition did it give?
Its inhibition is 12.5%.

With Fc1ccc(NC(=S)Nc2ccc3nccnc3c2)cc1 as the compound, how does the inhibition read?
The inhibition was 56.3% (active).

For Cc1cc(=O)c(C(=O)O)cn1Nc1ccc(F)cc1, which inhibition is on record?
The inhibition was -5.7%.

With O=C1C[C@@H](c2ccc(O)cc2)Oc2cc(O)cc(O)c21 as the compound, how does the inhibition read?
The inhibition was 10.6%.

How did the inhibition turn out when CCN(C(=O)c1cc2cccc(OC)c2oc1=O)C1CCCCC1 was run?
Its inhibition is -7.8%.

With Cc1noc(C)c1CSc1nc2cc(S(=O)(=O)N3CCOCC3)ccc2o1 as the compound, how does the inhibition read?
The inhibition was 53.1% (active).

How did the inhibition turn out when COc1ccc(OC)c(N=C(N)N=C(N)N)c1 was run?
Its inhibition is 2.9%.

Which inhibition does the source give for CCN=c1scc(-c2ccco2)n1/N=C/c1ccc(O)cc1 here?
Its inhibition is -4.3%.

With O=C(CN1CCCCC1)NCCNc1ccc(C(F)(F)F)cc1[N+](=O)[O-] as the compound, how does the inhibition read?
The inhibition was 3.9%.

With COc1ccc(-c2cc(=O)c3c(O)c(OC)c(O)cc3o2)cc1 as the compound, how does the inhibition read?
The inhibition was 0.6%.

For CN(C)Cc1c(O)ccc2c3c(c(=O)oc12)CCCCC3, which inhibition is on record?
The inhibition was -0.4%.

COC(=O)c1ccc(C(=O)OC)c(NC(=O)C(C)(C)C)c1 was tested. Which inhibition did it give?
The inhibition was -4.3%.

With COC(=O)c1ccccc1NC(=S)N1CCN(c2ccccn2)CC1 as the compound, how does the inhibition read?
The inhibition was 7.2%.

Oc1ccc(/C=N/N(Cc2ccccc2)c2ccccc2)c(O)c1O was tested. Which inhibition did it give?
The inhibition was 76.6% (active).

Cc1cc(NC(=O)C(C)C)ncc1NC(=O)c1ccccn1 was tested. Which inhibition did it give?
The inhibition was 0.2%.

Which inhibition does the source give for COc1cccc(-c2nnc(NC(=O)Cc3cccs3)s2)c1 here?
Its inhibition is -3%.

Cc1ccc(NC(=S)Nc2cccc3cnccc23)c(C)c1 was tested. Which inhibition did it give?
Its inhibition is 37.8%.

Which inhibition does the source give for Cc1cc(SCC(=O)N/N=C/c2ccc(O)cc2O)c(C)cc1Br here?
The inhibition was -12.7%.

For CCOC(=O)c1ccc(N=c2ssnc2Cl)cc1, which inhibition is on record?
The inhibition was 66.1% (active).

Which inhibition does the source give for O=C(NCCN1CCOCC1)NC1(C(F)(F)F)Oc2ccccc2O1 here?
The inhibition was 8.2%.

With COC(=O)Cc1c(C(=O)OC)nnn1-c1cccc(C(F)(F)F)c1 as the compound, how does the inhibition read?
Its inhibition is 75.8% (active).

With Cc1ccc(C2=NC(=O)/C(=C/c3cc(O)c(O)c(Br)c3)S2)cc1 as the compound, how does the inhibition read?
Its inhibition is 81.3% (active).

Cc1cc([N+](=O)[O-])nn1CCCC(=O)Nc1sc2c(c1C(N)=O)CCC(C)C2 (stereo not given) was tested. Which inhibition did it give?
Its inhibition is 9.5%.

How did the inhibition turn out when Cc1ccc(O)c(CNc2cccc3cccnc23)c1 was run?
Its inhibition is 34.8%.

Which inhibition does the source give for COc1ccc(-c2cc(C(=O)Nc3cc(S(=O)(=O)N4CCOCC4)ccc3N3CCOCC3)c3ccccc3n2)cc1 here?
The inhibition was -22.7%.

With CCS(=O)(=O)c1ccc(O)c(NC(=O)COc2ccc(OC)cc2)c1 as the compound, how does the inhibition read?
The inhibition was 9.9%.

With COc1ccccc1-n1c(-c2ccc(NS(C)(=O)=O)cc2)n[nH]c1=S as the compound, how does the inhibition read?
The inhibition was -0.6%.

Which inhibition does the source give for CCN(CC)CCNC(=O)C1CCC(=O)N1CCc1ccccc1 (stereo not given) here?
The inhibition was 4.7%.

For CCn1c(SCC(=O)NC2CCS(=O)(=O)C2)nnc1-c1ccccc1 (stereo not given), which inhibition is on record?
The inhibition was -4.5%.

COc1ccccc1N1CCN(CCCCOc2cccc3ccccc23)CC1 was tested. Which inhibition did it give?
The inhibition was -10.7%.

Cc1cccc(N2CC(O)(c3cccs3)[N+]3=C2CCCC3)c1 (stereo not given) was tested. Which inhibition did it give?
The inhibition was -8.7%.

With COc1ccc2nc(NC(=O)CNS(=O)(=O)c3cccs3)sc2c1 as the compound, how does the inhibition read?
Its inhibition is 1.5%.
